Jurkat NFkB inh – inhibitors of the PMA/ionomycin-induced NF-kB reporter in Jurkat cells; inhibition, % at 4 µM; AID 435003; hit rate 0.53% among 330,000; PMA/ionomycin-induced NF-kB luciferase reporter, luminescence; in the data active means inhibition above about 50%
Beta cell apopt – beta cell apoptosis inhibition; hit rate 0.8% among 300,000; INS-1E cytokine-induced death, ATP luminescence, 48 h; percent of positive-control rescue, neutral wells zero; protection from apoptosis, % (concentration not given with the values);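 active means Every replicate reaches about 75%, or at least half do and their mean reaches it too, limit read from the data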;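 further: 0% = cytokine-treated negative control wells and 100% = positive control rescue; higher means more ATP so stronger rescue from cytokine killing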
Gli-Sufu block – blocks Gli-Sufu signaling in a luciferase reporter; Sufu-KO-LIGHT fibroblasts, Gli luciferase reporter luminescence; inhibition, % at 5 µM; hit rate 0.74% among 340,000;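 active means inhibition above about 55%, limit read from the data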;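 further: 0% = DMSO-treated cells and 100% = wells with medium but no cells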
697 NFkB inh – lowers PMA/ionomycin-induced NF-kB signal in 697 B cells | inhibition, % at 4 µM | hit rate 0.33% among 330,000 | AID 435022 | 697 B-cell NF-kB luciferase reporter, 16 h; in the data active means inhibition above about 35%
Starred values were filed as active, the others as inactive; nt = not tested or not shown. An excerpt weighted towards active compounds, which were near 1.8% of everything screened.

SMILES | Jurkat NFkB inh | Beta cell apopt | Gli-Sufu block | 697 NFkB inh
C#CCOCCOCCOCCNc1nc(N2CCN(C(=O)CCCCCCCCCCNC(=O)[C@H](CCCCN)n3cc(CCO)nn3)CC2)nc(N2CCN(C(=O)CCCCCCCCCCNC(=O)[C@H](CCCCN)n3cc(C[C@@H](C)CC)nn3)CC2)n1 | 2.6 | 83.1* | -1.9 | -9.7
COc1ccc(-c2cc(C(=O)O)c3ccccc3n2)c(OC)c1 | 6.9 | 1.5 | 4.4 | 12.4
Cc1cc2nc(-c3ccc[nH]c3=O)[nH]c2cc1C | 27.5 | 78.0* | -38.6 | -45.1
CCOc1ccc(NC(=O)C(=S)NC2CCCCC2)cc1 | -72.4 | 11.2 | -68.7 | -33.1
CCCCCCCN1C(Nc2ccccc2)=NC[C@@H]1CC(C)C | 6.0 | 29.7 | 36.0 | -30.4
c1ccc(Nc2nc(N3CCCC3)nc(N3CCOCC3)n2)cc1 | 4.7 | -2.7 | -0.2 | 17.2
CCCNC(=O)NC(=O)CSc1ncc(C(F)(F)F)cc1Cl | 3.4 | -1.6 | 2.0 | 5.4
O=C(Nc1nc(-c2cc(F)ccc2F)cs1)c1ccccn1 | -18.8 | 11.2 | -11.5 | -42.8
CCOC(=O)CS(=O)(=O)c1nc(-c2ccccc2)cc(C(F)(F)F)n1 | -7.2 | 95.8* | -4.5 | -51.4
O=C(N/N=C\c1ccc(Cl)s1)C1COc2ccccc2O1 (configuration not stated) | 37.1 | -2.8 | -3.7 | 10.7
CCOc1ccc2c(c1)OC(c1ccccc1)(C(F)(F)F)NC2=O (configuration not stated) | 8.6 | -2.1 | -0.6 | 5.6
COc1ccc(/C=N/Nc2cc(C)nc(-n3nc(C)cc3C)n2)cc1 | -3.5 | 90.0* | 11.6 | 4.9
Cc1ccc(C(=O)NC2CCCc3c2cnn3-c2ccc(F)cc2F)cn1 (configuration not stated) | 42.4 | 100.4* | nt | -7.4
Cc1ccc(C)c(C(C)NC(=O)C2CC=CCC2C(=O)O)c1 (configuration not stated) | 2.8 | -1.1 | 3.5 | 9.5
CC(=O)Cc1cc(O)c2ccccc2c1OC(=O)c1ccc(Br)cc1 | -2.1 | 108.0* | 15.1 | 6.5
O=C(CN1CC[n+]2c(-c3cccs3)csc21)c1ccc(-c2ccccc2)cc1 | -2.9 | 110.6* | -0.3 | 30.5
CNc1nc(N/N=C/c2cc3c(cc2[N+](=O)[O-])OCO3)nc(Nc2ccccc2)n1 | -13.6 | 98.1* | 15.7 | -18.5
Cc1csc(SCC(=O)Nc2nc(-c3ccccc3)cs2)n1 | -28.8 | -10.1 | -12.6 | -27.1
COc1ccc(N(C)S(=O)(=O)c2cccc(C(=O)NCc3ccc(C)cc3)c2)cc1 | -2.3 | -2.3 | 2.0 | -10.7
CCCc1cc2c(=O)c(-c3ccc4c(c3)OCCO4)coc2cc1OC(=O)c1ccco1 | -89.5 | 4.3 | -55.8 | -186.5
CCOc1cc(/C=C2\COc3ccccc3C2=O)cc(Br)c1OCC(=O)N(C)C | 23.6 | 100.0* | 13.8 | 22.7
NC1=C(Br)C(=O)c2ncccc2C1=O | nt | nt | 85.3* | nt
COc1ccccc1/C=C/CN1CCC(n2nccc2NC(=O)CCc2ccccc2)CC1 | 20.7 | 78.1* | 43.1 | 0.8
CCOC(=O)CCS(=O)(=O)c1nc(-c2ccccc2)cc(C(F)(F)F)n1 | 34.2 | 30.7 | -12.3 | -140.1
CCOC(=O)CCCCCC(=O)Nc1ccc2c(c1)CC(=O)N([C@H](C)CO)C[C@@H](C)[C@H](CN(C)Cc1ccc3c(c1)OCO3)O2 | -10.4 | -2.9 | -2.1 | 13.2
SMILES | Jurkat NFkB inh | Beta cell apopt | Gli-Sufu block | 697 NFkB inh
CCN(Cc1ccccc1)C(=O)CCc1nnc(CCCc2ccccc2)o1 | -29.3 | 0.4 | -1.0 | -6.8
Cc1cc(N/N=C/c2cccc(Cl)c2)nc(-n2nc(C)cc2C)n1 | 2.5 | 103.2* | -3.7 | 10.1
Cc1cccc(C(=O)NC(C)C2CC3CCC2C3)c1 (configuration not stated) | -6.6 | nt | 0.1 | 5.3
CCCCCCCCCCCCCCCC[n+]1ccccc1 | nt | nt | 83.5* | nt
CCCCn1c(NS(=O)(=O)c2ccccc2)c(S(=O)(=O)c2ccc(C)cc2)c2nc3ccccc3nc21 | nt | 85.7* | 11.2 | nt
COc1ccc(OCC(O)CN2CCC(CN3C(=O)c4cccc5cccc(c45)C3=O)CC2)cc1 (configuration not stated) | -4.3 | 12.0 | 0.2 | 4.5
NC(=S)NNC(=O)Nc1ccc(Cl)c(Cl)c1 | -0.9 | -9.8 | -1.9 | 8.2
CC1=C(C(=O)Nc2cc(C(=O)N3CCN(c4cccc(C)c4)C(C)C3)ccc2C)SCCO1 (configuration not stated) | 10.4 | 4.1 | 7.5 | -4.2
O=C(O)/C=C/c1ccc(S(=O)(=O)Nc2ccc(OCc3ccccc3)cc2)cc1 | 6.9 | -2.3 | -2.6 | 10.7
Cn1c(=N)n(CC(=O)c2ccc(F)cc2)c2ccccc21 | -1.3 | nt | -50.0 | -158.7
Cc1nc(C)c(C(=O)N/N=C/c2cc(Br)ccc2O)s1 | 36.2 | 80.5* | 7.4 | -19.9
COC(=O)c1ccc(/C=C2/SC(=S)N(CCCC(=O)Nc3ccc(O)cc3)C2=O)cc1 | 12.4 | -24.6 | 19.1 | 11.7
COc1ccc(CCN2CCCn3c2nc2c3c(=O)n(Cc3ccccc3F)c(=O)n2C)cc1OC | -24.3 | 7.0 | 8.4 | -6.9
Cc1nnsc1-c1onc(C)c1C(=O)Nc1cc(Cl)cc(Cl)c1 | -2.0 | 76.8* | 7.0 | -19.7
COc1ccc(C(=O)/C(C#N)=N/Nc2ccccc2[N+](=O)[O-])cc1 | 40.6 | 27.3 | -5.7 | -117.1
CC(C)C[C@H]1CN=C(Nc2ccccc2)N1CCC(C)c1ccccc1 (some centres not stated) | 10.0 | 103.0* | -5.5 | -19.4
CC1=[N+](CC(=O)NC(C)(C)C)CCc2ccccc21 | 4.3 | -9.6 | 0.2 | 25.2
Cc1cccc(Oc2nc(-c3ccccn3)nc3ccccc23)c1 | -15.9 | 80.6* | -4.0 | -46.7
COC(=O)c1ccc2c(=O)n(Cc3ccc(C(=O)NCCCN4CCOCC4)cc3)c(=S)[nH]c2c1 | 1.7 | -2.1 | 16.8 | -12.2
CCSC1=C(C#N)C(c2ccc(C)s2)CC(=O)N1 (configuration not stated) | -13.3 | -5.9 | -0.5 | -16.5
C=CCn1c(C)nnc1SCC(=O)Nc1ccc2c(c1)OCCO2 | 0.9 | 6.0 | -3.4 | -19.1
Cc1ccccc1Oc1nc(-c2ccccn2)nc2ccccc12 | 3.6 | 87.6* | -12.0 | -4.0
CN(C)c1ccc(-c2cc(O)c3ncccc3c2)cc1 | 0.3 | 87.7* | 0.1 | -39.6
COc1ccc(/C=N/NC(=O)c2cccc(NC(C)=O)c2)c(OC)c1 | -9.8 | nt | 2.0 | 11.1
O=C(Cc1ccc(Cl)cc1)Nc1ccc2c(c1)C(=O)NC2=O | -1.3 | 118.5* | 0.0 | 18.7
SMILES | Jurkat NFkB inh | Beta cell apopt | Gli-Sufu block | 697 NFkB inh
O=[N+]([O-])c1ccc(Sc2cccc[n+]2[O-])c2nonc12 | nt | nt | 86.3* | nt
O=C(Nc1ccc(-c2nc3ccccc3o2)cc1)c1ccc(N2CCOCC2)c([N+](=O)[O-])c1 | 4.6 | 98.6* | nt | -113.9
c1ccc(N2CCN(c3nc(-c4ccccn4)nc4ccccc34)CC2)cc1 | 5.2 | 92.7* | 8.6 | -4.1
Cc1cc(N/N=C/c2ccccc2[N+](=O)[O-])nc(-n2nc(C)cc2C)n1 | 5.5 | 127.8* | -7.7 | -18.5
CC1C=CC=CC=CC=CC=CC=CC=CC(OC2OC(C)C(O)C(N)C2O)CC2OC(O)(CC(O)CC(O)C(O)CCC(O)CC(O)CC(=O)OC(C)C(C)C1O)CC(O)C2C(=O)O (configuration not stated) | nt | nt | 17.3 | nt
Cc1ccc(C(=O)Cn2nnc(-c3cccs3)n2)cc1 | -5.1 | -5.7 | -13.9 | 0.4
CCN(CC)c1ccc(C(=C2C=CC(=[N+](CC)CC)C=C2)c2ccccc2)cc1 | nt | nt | 92.3* | nt

From PubChem
